Rows were chosen to be rich in hits. Some 0.96% of all compounds tested hit in one or more screens of this group.
beta cell repl = inducers of MIN6 beta-cell proliferation, primary screen, ATP luminescence, uHTS | MIN6 cells proliferation, ATPlite luminescence, 48 h; cells starved in 0.2% serum; 100% = growth in 10% serum | proliferation, % at 10 µM | 330,000 tested, 0.29% active;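 active = compounds whose signal lies at least 3.5 SD above the mean of all wells on their plate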;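 note: 0% = DMSO-treated cells in low-serum medium and 100% = 10% serum control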
Rtt109 HAT inh = inhibitors of C. albicans Rtt109/Vps75 HAT, primary screen, biochemical, ThioGlo CoA-SH fluorescence, plate reader. Histone acetyltransferase RTT109 (Candida albicans (strain SC5314 / ATCC MYA-2876)), …. 330,000 tested, 0.16% active. purified Rtt109/Vps75, 4 h. inhibition, % at 34.9 µM;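 active = inhibition of at least 50% in every replicate; inconclusive = best replicate reaches 50% inhibition but some replicates fall short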
HDAC3 inh = HDAC3 deacetylase inhibitors, primary screen, biochemical, fluorescence, cell-free homogeneous | Histone deacetylase 3 (Homo sapiens), O15379 | recombinant HDAC3, fluorogenic peptide/trypsin coupled | inhibition, % at 8.3 µM | 320,000 tested, 0.15% active; in the data active = inhibition above about 26%, passing the limit was not always enough; inconclusive = no clear call, values can overlap the other calls
Target sequence (O15379 whole entry, looked up): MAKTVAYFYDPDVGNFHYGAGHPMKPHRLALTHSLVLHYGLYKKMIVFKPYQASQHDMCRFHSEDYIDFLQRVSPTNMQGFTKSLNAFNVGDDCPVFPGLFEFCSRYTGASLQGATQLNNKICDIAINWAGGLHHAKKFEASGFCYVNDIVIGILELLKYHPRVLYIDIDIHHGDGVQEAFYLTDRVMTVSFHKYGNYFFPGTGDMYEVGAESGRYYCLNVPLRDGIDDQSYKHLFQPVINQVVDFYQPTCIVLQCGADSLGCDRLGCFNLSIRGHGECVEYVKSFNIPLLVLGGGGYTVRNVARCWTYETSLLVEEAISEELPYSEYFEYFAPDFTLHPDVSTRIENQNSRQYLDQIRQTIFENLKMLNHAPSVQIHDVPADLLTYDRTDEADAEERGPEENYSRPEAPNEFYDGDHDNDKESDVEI
DAGLB inhibitor = DAGLB lipase inhibitors, primary screen, biochemical, fluorescence, HTS. Diacylglycerol lipase-beta (Homo sapiens), Q8NCG7. HEK293T DAGLB membrane lysate, EnzChek fluorogenic substrate. inhibition, % at 5.17 µM. 340,000 tested, 0.059% active. AID 504411, 2011; in the data active = inhibition above about 34%;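 note: 0% = enzyme with vehicle and 100% = wells lacking enzyme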
V-ATPase pH = regulators of yeast V-ATPase proton pumping, primary screen, pHLuorin cytosolic pH fluorescence | S. cerevisiae | response, % at 10 µM | 350,000 tested, 0.37% active; in the data active = response mostly above about 7.3%, no sharp cut-off; inactive = mostly below about 5.4%; note: actives read high
* = called active by the depositor; i = inactive; ? = inconclusive; nt = not tested or not shown; + = active, no number.

SMILES	beta cell repl	Rtt109 HAT inh	HDAC3 inh	DAGLB inhibitor	V-ATPase pH
CC(=O)N1CC(=O)N=C1SCC(=O)Nc1nc(-c2ccccc2)c(-c2ccccc2)s1	0	4	29*	-24	-3
CP(C)(=O)CCP(=O)(c1ccccc1)c1ccccc1	0	-1	-6	-2	-2
CNc1nc(OCC#N)nc(N2CCCCC2)n1	3	nt	nt	-2	1
Cc1ccc(C2=NC(C)(C)N=C2SCC(=O)Nc2ccc(Cl)cc2)cc1	-5	99*	11	-14	0
COc1cccc(/C=C2\SC(=S)N(C(C)C(=O)NC3C=CS(=O)(=O)C3)C2=O)c1 (stereo not given)	2	154*	-4	0	-3
O=C(NC1CCCCC1)C(c1cccnc1)N(C(=O)CCl)c1ccc(F)cc1 (stereo not given)	nt	-35	6	3	1
CN(CC(=O)Nc1ccc(F)cc1)C(=O)CCc1nc2sc3c(c2c(=O)[nH]1)CCCC3	-2	5	6	6	1
CCCCCc1ccc(OCCCC[n+]2cccc(C)c2)c(CCCCC)c1	-5	73*	7	3	-1
C[C@H](CO)N1C[C@H](C)[C@@H](CN(C)S(=O)(=O)c2ccc(F)cc2)Oc2c(NC(=O)Nc3ccc(C(F)(F)F)cc3)cccc2C1=O	-6	-11	19	-1	4
O=C(CNC(=O)c1cccc(Br)c1)N/N=C/c1cccs1	1	59*	2	1	-2
O=C(CSC1=NC2(CCCCC2)N=C1c1ccccc1)Nc1ccc2c(c1)OCCO2	-4	170*	-2	-40	-1
O=C1NC(=Nc2ccccc2)c2c1cccc2[N+](=O)[O-]	0.0*	-4	6	-2	4
CCN1/C(=C/C=C/c2oc3ccc(-c4ccccc4)cc3[n+]2CC)Oc2ccc(-c3ccccc3)cc21	-7	-6	1	i	+
C=CCn1c(O)c(N=NC(=O)C(O)c2ccccc2)c2ccccc21 (stereo not given)	1	8	10	3	-1
CCSS(=O)(=O)c1cccc2cccnc12	0	154*	1	nt	-1
O=C(OCCc1cc2ccccc2c(=O)o1)N1CCOCC1	-2	7	0	-1	7
CC(=O)N1CCN(c2ncnc3ccccc23)CC1	-3	58*	-5	-1	-3
O=C(c1ccccc1)n1nc(-c2ccccc2)nc1NCc1ccco1	0	4	38*	-8	-1
CSc1nc(-c2ccccc2)nc(SC)c1C(C)=O	1	-3	3	-16	-1
O=C1CCCC2=C1C(c1ccc(Br)cc1)c1c([nH]c(=S)[nH]c1=O)N2 (stereo not given)	0	8	19	6	2
O=C(C[n+]1cc(-c2ccc(Cl)c(Cl)c2)n2c1CCC2)N1c2ccccc2Sc2ccccc21	0	57*	3	7	-1

High-throughput results (PubChem)
